The source made the active and inactive calls. Unless noted, no rule for the calls is given here.

Assay [1] deals with Wnt5a (protein binding on small-molecule microarray). Put plainly: Wnt5a binders on small-molecule microarray, primary screen, biophysical, 635/667 nm fluorescence (AID 1142).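 Also: fluorescence read at 667 nm with signal to noise per printed feature.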 The conditions noted are these: 635 nm fluorescence, higher = more signal.
The nature of assay [2]: cell viability in Huh7 cells, primary screen, cytotoxicity control for HCV replication inhibitor project, CellTiter-Glo luminescence, basal, 48 h (AID 1143).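 Also: Huh7 hepatoma cells carrying a hepatitis C replication reporter with no stimulus; test concentration not given here.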 The conditions noted are these: Huh7 HCV replicon, higher = more signal, called active from +8 up or from −8 down. For orientation: ATP-based viability assays read luminescence as a measure of living cells.
Assay [3] in a line: P. aeruginosa biofilm formation inhibitors, primary screen, PAO1 strain, BacTiter-Glo luminescence, LB-PBS (AID 1144). The conditions noted are these: 12 h, higher = more signal.
Assay [4] can be described thus: CREB reporter modulators without forskolin, primary screen, cell-based, PC12, CRE-LacZ reporter, unstimulated (AID 1145). The conditions noted are these: no forskolin, luminescence, 4.5 h, higher = more signal, called active from +8 up or from −8 down.
Assay [5] can be described thus: CREB reporter modulators under forskolin, primary screen, cell-based, PC12, CRE-LacZ reporter, forskolin-stimulated (AID 1146).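 Also: PC12 cells with 6xCRE LacZ reporter stimulated by forskolin 10 µM; beta-galactosidase reporter signal reflecting CREB driven transcription.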 The conditions noted are these: luminescence, 4.5 h, higher = more signal, called active from +8 up or from −8 down.
The target in assay [6] is Streptavidin (Streptomyces avidinii) (UniProt P22629). Put plainly: streptavidin binders on small-molecule microarray, primary screen, artefact control for SMM compound annotation, biophysical, 635/667 nm fluorescence (AID 1147).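 Also: signal reflects streptavidin binding to arrayed compounds as a control protein.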 The conditions noted are these: streptavidin binding, higher = more signal.
Sequence of Streptavidin (Streptomyces avidinii) (P22629 whole entry, looked up): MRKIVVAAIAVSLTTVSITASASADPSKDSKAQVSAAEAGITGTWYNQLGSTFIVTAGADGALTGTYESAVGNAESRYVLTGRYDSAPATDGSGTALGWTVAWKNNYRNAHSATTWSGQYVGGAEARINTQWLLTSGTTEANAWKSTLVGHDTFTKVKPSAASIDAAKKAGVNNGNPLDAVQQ
Assay [7] in a line: small-molecule binders of probe aInhba, primary screen, biochemical, small-molecule microarray, 635/667 nm fluorescence (AID 1148).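 Also: score merges 667nm spot fluorescence with signal-to-noise for antibody binding to printed compounds.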 The conditions noted are these: higher = more signal.
The target of assay [8] is Torsin-1A (Homo sapiens) (UniProt O14656). Description: torsin A binders from cell lysate, primary screen, small-molecule microarray, wild-type, 635/667 nm (AID 1149). The conditions noted are these: COS7 hTOR1A-WT lysate, 635 nm fluorescence, higher = more signal.
Sequence of Torsin-1A (Homo sapiens) (O14656 whole entry, looked up): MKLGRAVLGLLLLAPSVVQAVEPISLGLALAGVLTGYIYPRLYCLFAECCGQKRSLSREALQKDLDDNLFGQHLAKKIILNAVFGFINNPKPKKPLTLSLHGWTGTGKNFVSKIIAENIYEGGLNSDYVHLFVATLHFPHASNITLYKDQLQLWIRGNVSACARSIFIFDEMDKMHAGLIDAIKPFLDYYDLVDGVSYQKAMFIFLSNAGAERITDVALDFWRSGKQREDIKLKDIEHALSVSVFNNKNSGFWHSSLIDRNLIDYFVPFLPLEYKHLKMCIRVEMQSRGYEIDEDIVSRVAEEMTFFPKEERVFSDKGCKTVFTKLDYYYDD
Assay [9] has the same target. Description: small-molecule binders of mutant TOR1A in lysate, primary screen, cell lysate, small-molecule microarray, COS7 lysate, 635/667 nm fluorescence (AID 1150).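 Also: score pools 667 nm emission and signal to noise measuring lysate protein binding.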 The conditions noted are these: COS7 hTOR1A mutant lysate, 635 nm fluorescence, higher = more signal.
Assay [10] concerns Sonic hedgehog protein (Shh). Put plainly: small-molecule binders of Shh protein, primary screen, biochemical, small-molecule microarray, 635/667 nm fluorescence (AID 1151).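 Also: Shh protein binding to compounds spotted on small-molecule microarray slides; score combines spot fluorescence intensity with signal-to-noise across triplicate slides.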 The conditions noted are these: small-molecule microarray binding, 635 nm fluorescence; higher = more signal.
Assay [11] in a line: E. coli DRC41 culture turbidity changes, primary screen, E. coli filamentation inducer project, strain DRC41, OD650, 48 h (AID 1152).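 Also: E. coli MC1000 strain DRC41 lacking acrAB efflux pump and sulA.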 The conditions noted are these: E. coli DRC41 (acrAB sulA), higher = more signal, called active from +8 up or from −8 down.
The nature of assay [12]: small-molecule binders of probe aLefty1, primary screen, biochemical, small-molecule microarray, 635/667 nm fluorescence (AID 1153).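 Also: score merges spot fluorescence with signal-to-noise ratio from the scanned slide images.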 The conditions noted are these: higher = more signal.
A short description of assay [13]: PSAC antagonists in infected red cells, primary screen, cell-based, P. falciparum Indochina, OD700, 1 h (AID 1154). The conditions noted are these: P. falciparum Indochina infected RBC osmotic lysis, higher = more signal, called active from +8 up or from −8 down.
Assay [14] in a line: PSAC antagonists in infected red cells, primary screen, cell-based, P. falciparum Indochina, OD700, 2 h (AID 1155).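 Also: lysis reports solute entry through the parasite surface anion channel PSAC; channel blockers reduce lysis of infected cells.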 The conditions noted are these: P. falciparum Indochina infected erythrocytes, osmotic lysis OD700; higher = more signal, called active from +8 up or from −8 down.
The nature of assay [15]: osmotic lysis modulators in infected erythrocytes, primary screen, PSAC antagonist project, cell-based, P. falciparum Indochina, OD700, 3 h (AID 1156). The conditions noted are these: higher = more signal, called active from +8 up or from −8 down.
Assay [16] can be described thus: PSAC antagonists in infected red cells, primary screen, cell-based, P. falciparum Indochina, OD700, 18 h (AID 1157). The conditions noted are these: P. falciparum Indochina infected erythrocytes, osmotic lysis OD700, 18 h; higher = more signal, called active from +8 up or from −8 down.
Assay [17] can be described thus: modulators of S6 phosphorylation in cells, primary screen, cell-based, A549, cytoblot, luminescence, serum-stimulated (AID 1158).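 Also: serum-stimulated A549 lung adenocarcinoma cells; signal is phosphorylated S6 detected by cytoblot immunostaining with HRP secondary.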 The conditions noted are these: A549 phospho-S6 cytoblot, 5 h, higher = more signal.
Assay [18] has as its target NADPH oxidase 2 (Homo sapiens) (UniProt P04839). Put plainly: NOX2-dependent H2O2 signal modulators, primary screen, NOX inhibitor project, cell-based, HEK293-NOX2, PMA-stimulated, Amplex Red fluorescence (AID 1159). Also: test concentration not given here. The conditions noted are these: 45 min, higher = more signal, called active from +8 up or from −8 down.
The target of assay [19] is NADPH oxidase 4 (Homo sapiens) (UniProt Q9NPH5). Description: NOX4-dependent H2O2 signal modulators, primary screen, NOX inhibitor project, cell-based, HEK293-NOX4, tetracycline-induced, Amplex Red fluorescence (AID 1160). The conditions noted are these: 45 min, higher = more signal, called active from +8 up or from −8 down.
Sequence of NADPH oxidase 4 (Homo sapiens) (Q9NPH5 whole entry, looked up): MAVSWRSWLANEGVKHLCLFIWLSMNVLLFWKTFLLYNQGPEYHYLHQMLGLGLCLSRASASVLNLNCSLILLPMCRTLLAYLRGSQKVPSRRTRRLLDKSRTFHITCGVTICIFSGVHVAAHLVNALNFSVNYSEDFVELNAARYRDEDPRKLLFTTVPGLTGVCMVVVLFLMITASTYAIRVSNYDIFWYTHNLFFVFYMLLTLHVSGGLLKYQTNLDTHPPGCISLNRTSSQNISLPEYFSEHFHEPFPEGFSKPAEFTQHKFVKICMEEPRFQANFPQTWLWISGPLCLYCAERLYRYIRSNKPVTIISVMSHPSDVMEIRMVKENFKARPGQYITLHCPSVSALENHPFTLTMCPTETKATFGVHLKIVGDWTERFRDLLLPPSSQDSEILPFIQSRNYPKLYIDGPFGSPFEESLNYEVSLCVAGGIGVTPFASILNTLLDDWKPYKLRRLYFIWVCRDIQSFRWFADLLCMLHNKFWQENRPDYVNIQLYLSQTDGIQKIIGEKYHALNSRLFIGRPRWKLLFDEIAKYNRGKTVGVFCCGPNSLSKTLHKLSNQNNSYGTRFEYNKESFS
Assay [20] has as its target NADPH oxidase 5 (Homo sapiens) (UniProt Q96PH1). Description: NOX5-dependent H2O2 signal modulators, primary screen, NOX inhibitor project, cell-based, HEK293-NOX5, Amplex Red fluorescence (AID 1161). The conditions noted are these: HEK293-NOX5, ionomycin, 45 min, higher = more signal.

Sequence of NADPH oxidase 5 (Homo sapiens) (Q96PH1 whole entry, looked up): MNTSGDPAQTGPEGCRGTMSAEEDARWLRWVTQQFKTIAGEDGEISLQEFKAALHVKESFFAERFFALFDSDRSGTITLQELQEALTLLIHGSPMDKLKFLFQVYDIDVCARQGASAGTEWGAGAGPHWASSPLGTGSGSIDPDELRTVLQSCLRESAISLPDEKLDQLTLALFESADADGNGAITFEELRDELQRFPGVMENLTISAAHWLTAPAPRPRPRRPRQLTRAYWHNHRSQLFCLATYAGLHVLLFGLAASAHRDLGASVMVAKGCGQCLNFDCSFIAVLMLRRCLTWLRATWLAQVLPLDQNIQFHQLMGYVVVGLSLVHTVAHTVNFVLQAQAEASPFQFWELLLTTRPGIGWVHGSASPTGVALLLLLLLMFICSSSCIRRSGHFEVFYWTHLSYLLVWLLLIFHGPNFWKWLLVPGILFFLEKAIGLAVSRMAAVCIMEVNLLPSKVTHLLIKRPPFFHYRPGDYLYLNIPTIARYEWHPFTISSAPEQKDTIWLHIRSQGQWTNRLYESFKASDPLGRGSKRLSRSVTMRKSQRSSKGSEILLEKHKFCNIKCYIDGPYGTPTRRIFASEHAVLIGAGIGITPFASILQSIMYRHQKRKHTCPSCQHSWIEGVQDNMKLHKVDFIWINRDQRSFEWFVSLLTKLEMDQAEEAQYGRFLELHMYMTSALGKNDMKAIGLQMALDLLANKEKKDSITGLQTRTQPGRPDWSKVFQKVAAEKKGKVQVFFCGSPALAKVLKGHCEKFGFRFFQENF
Sequence of NADPH oxidase 2 (Homo sapiens) (P04839 whole entry, looked up): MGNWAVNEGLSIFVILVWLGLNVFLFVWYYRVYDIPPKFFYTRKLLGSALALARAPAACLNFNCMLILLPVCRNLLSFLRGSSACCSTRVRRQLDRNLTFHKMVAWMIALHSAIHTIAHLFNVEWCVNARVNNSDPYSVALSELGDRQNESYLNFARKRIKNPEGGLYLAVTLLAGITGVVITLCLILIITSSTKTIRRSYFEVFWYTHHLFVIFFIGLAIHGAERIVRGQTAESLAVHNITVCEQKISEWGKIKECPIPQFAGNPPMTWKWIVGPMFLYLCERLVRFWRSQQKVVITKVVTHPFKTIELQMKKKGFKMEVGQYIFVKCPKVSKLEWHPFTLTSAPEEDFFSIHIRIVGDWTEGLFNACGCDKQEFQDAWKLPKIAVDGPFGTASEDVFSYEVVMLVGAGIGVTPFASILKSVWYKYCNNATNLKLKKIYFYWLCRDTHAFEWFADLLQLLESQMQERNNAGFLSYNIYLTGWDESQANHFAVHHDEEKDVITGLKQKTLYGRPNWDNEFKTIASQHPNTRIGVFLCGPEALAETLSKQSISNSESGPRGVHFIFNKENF

`CCCCCN1CC=CC23O[C@@H]4/C=C\CCC(C)OC(=O)C4[C@H]2C(=O)N(C(CO)C(C)C)[C@@H]3C1=O` (stereo not given in full): the composite z-score in [1] is -0.236; in assay [6] it was -0.282; in assay [7], -0.101; in assay [8], -1.36; in [9], -0.303; in assay [10], 0.866. The composite z-score in [12] is -0.106. Besides, the z-score is 0.209 (inactive) in [2]; -1.34 (inactive) in assay [3]; -1.58 (inactive) in [4]; -0.601 (inactive) in assay [5]; 1.66 (inactive) in assay [11]; 1.38 (inactive) in assay [13]. For the same molecule, the z-score was 0.881 (inactive) in assay [14]; 1.2 (inactive) in assay [15]; 0.699 (inactive) in assay [16]; -0.0209 in [17]; 1.36 (inactive) in [18]; -0.231 (inactive) in [19]. This molecule also returned a z-score in [20] of 1.86.
With `C[N+](C)(C)CCCC[C@@H]1NC(=O)[C@@H]2C[C@H](C(=O)NCCCCCCN)[C@H](c3cccc(OCCO)c3)N2C1=O`, the composite z-score in assay [1] was 0.397; in assay [6] it was 1.67; in assay [7], 1.22; in assay [8] it was 0.85; in assay [9], 1.65; in [10], 0.691. Besides, the composite z-score in assay [12] is 2.07. Further, the z-score was 0.279 (inactive) in assay [2]; 0.32 (inactive) in assay [3]; 2.84 (inactive) in assay [4]; -0.618 (inactive) in [5]; 0.0598 (inactive) in [11]; 2.07 (inactive) in assay [13]. Also, the z-score in [14] is 0.679 (inactive); in assay [15], 0.837 (inactive); in assay [16], 0.229 (inactive); in assay [17], 0.38; in assay [18], 0.827 (inactive); in [19], 0.0305 (inactive). This molecule also had a z-score in assay [20] of 0.559.
For `COc1cc(NN2C(C(O)c3ccco3)C=CC3C(=O)N(C)C(=O)C32)cc(OC)c1OC` (stereo not given), the composite z-score in assay [1] was 0.259; in assay [6] it was 0.536; in [7], 0.288; in assay [8], 1.27; in [9], 1.04; in [10], 0.0765. Besides, in assay [12], the composite z-score came to 0.429. The z-score in assay [2] was 1.06 (inactive); in assay [3] it was 0.184 (inactive); in assay [4] it was 0.815 (inactive); in assay [5] it was 1.06 (inactive); in assay [11], -1.82 (inactive); in [13], 0.715 (inactive). Further, the z-score in assay [14] was 0.959 (inactive); in assay [15], 0.214 (inactive); in [16], 1.1 (inactive); in [17] it was -0.808; in [18] it was -1.95 (inactive); in [19] it was -3.55 (inactive). Moreover, in assay [20], the z-score was -2.81.
In the case of `CCCN1C(=O)[C@@]2(Cc3ccccc31)N=C(c1ccc(OCCCO)cc1)O[C@H]2c1ccccc1`, the composite z-score in assay [1] was 1.16; in assay [6], 0.469; in [7], -0.016; in assay [8], 1.71; in assay [9], 1.34; in [10], 1.01. In [12], this molecule came in with a composite z-score of 0.396. Further, the z-score was -3.36 (inactive) in assay [2]; 0.849 (inactive) in assay [3]; 2.07 (inactive) in assay [4]; -0.0414 (inactive) in assay [5]; -0.621 (inactive) in assay [11]; 18.6 (active) in assay [13]. For the same molecule, the z-score in assay [14] was 3.99 (inactive); in assay [15], 2.49 (inactive); in assay [16] it was 0.986 (inactive); in assay [17], -0.408; in assay [18], -0.135 (inactive); in assay [19], -0.123 (inactive). The molecule further had a z-score in assay [20] of -1.61.

These data come from PubChem BioAssay.
